Compound activity deposited in PubChem by several laboratories.
MazF activator – increases E. coli MazEF RNase cleavage of RNA; activation, % at 20 µM; P0AE70; hit rate 0.32% among 350,000; AID 504720; FAM/BHQ RNA-DNA oligo cleavage fluorescence, 5 h; in the data active means activation above about 50%
SSB-PriA inh – K. pneumoniae PriA-SSBct interaction inhibition; AlphaScreen SSBct-PriA binding, biotinylated peptide; inhibition, % at 33 µM; hit rate 0.6% among 430,000; AID 1272365; in the data active means inhibition mostly above about 37%, no sharp cut-off; inactive means mostly below about 20%;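 further: plate controls were negative control peptide for no effect and reference peptide for full effect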
BoNT F protease – inhibitors of Botulinum neurotoxin F light chain protease. Multiplex microsphere protease cleavage assay, flow cytometry. inhibition, % at 10 µM. hit rate 0.22% among 360,000. AID 588497; in the data active means inhibition above about 35%, passing the limit was not always enough; inconclusive means no clear call, values can overlap the other calls; further: plate controls were buffer without enzyme for full effect and enzyme alone for no effect
Anthrax LF inh2 – inhibitors of Bacillus anthracis lethal factor protease; P15917; multiplex microsphere protease cleavage assay, LF; inhibition, % at 10 µM; hit rate 0.12% among 360,000; AID 588501; in the data active means inhibition above about 30%; inconclusive means no clear call, values can overlap the other calls; further: plate controls were buffer without enzyme for full effect and enzyme alone for no effect
Target sequence (P15917 whole entry, looked up): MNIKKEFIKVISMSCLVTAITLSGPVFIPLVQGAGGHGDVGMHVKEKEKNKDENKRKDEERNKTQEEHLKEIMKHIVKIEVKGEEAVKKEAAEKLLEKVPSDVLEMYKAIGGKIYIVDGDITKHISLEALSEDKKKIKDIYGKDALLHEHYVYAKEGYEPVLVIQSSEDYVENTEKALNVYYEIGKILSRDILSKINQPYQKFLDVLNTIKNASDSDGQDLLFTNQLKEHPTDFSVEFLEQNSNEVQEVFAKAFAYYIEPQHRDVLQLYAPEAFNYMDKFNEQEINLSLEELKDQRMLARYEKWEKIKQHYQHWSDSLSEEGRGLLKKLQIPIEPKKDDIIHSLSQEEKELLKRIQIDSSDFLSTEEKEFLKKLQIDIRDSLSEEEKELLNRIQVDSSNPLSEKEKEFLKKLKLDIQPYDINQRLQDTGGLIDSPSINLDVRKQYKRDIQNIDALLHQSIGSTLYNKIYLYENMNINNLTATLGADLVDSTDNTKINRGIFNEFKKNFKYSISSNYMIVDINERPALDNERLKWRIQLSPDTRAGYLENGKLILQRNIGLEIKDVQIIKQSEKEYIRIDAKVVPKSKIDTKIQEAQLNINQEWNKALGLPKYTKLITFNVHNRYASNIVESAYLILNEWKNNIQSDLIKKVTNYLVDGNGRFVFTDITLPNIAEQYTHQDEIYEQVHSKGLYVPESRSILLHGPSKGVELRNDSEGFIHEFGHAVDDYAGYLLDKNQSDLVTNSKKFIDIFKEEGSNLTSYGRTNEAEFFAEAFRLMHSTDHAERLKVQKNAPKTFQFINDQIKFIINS
Autofluor counter – flagged as autofluorescent in microsphere protease counterscreen; compound autofluorescence counterscreen, microsphere flow cytometry; active compounds read high; fluorescence intensity (concentration not given with the values); hit rate 3.1% among 360,000; AID 624483; in the data active means fluorescence intensity above about 16000; inconclusive means no clear call, values can overlap the other calls
BoNT-A LC inh2 – inhibitors of Botulinum neurotoxin A light chain protease; multiplex microsphere protease substrate cleavage, flow cytometry; inhibition, % at 10 µM; hit rate 0.17% among 360,000; AID 588499; in the data active means inhibition above about 30%; inconclusive means no clear call, values can overlap the other calls; further: plate controls were buffer without enzyme for full effect and enzyme alone for no effect
BoNT-A LC CP1 – blocks botulinum neurotoxin A light chain protease. hit rate 3% among 720. multiplex microsphere protease assay, flow cytometry. inhibition, % at 10 µM. shares compounds with BoNT F protease; in the data active means inhibition above about 32%
BoNT-F LC CP1 – blocks botulinum neurotoxin F light chain protease. 720 tested, under 10 active. multiplex microsphere protease cleavage assay, flow cytometry. inhibition, % at 10 µM. shares compounds with BoNT F protease
LF protease CP1 – inhibitors of Bacillus anthracis lethal factor protease. shares compounds with BoNT F protease. inhibition, % at 10 µM. multiplex microsphere protease cleavage assay, LF. 720 tested, under 10 active
The depositor's hits bear a star; ? = inconclusive; . = no result shown. In the library only some 3.3% were active in any assay of this set; here they are far more common. Unless noted, how the calls were made is not given here.

SMILES	MazF activator	SSB-PriA inh	BoNT F protease	Anthrax LF inh2	Autofluor counter	BoNT-A LC inh2	BoNT-A LC CP1	BoNT-F LC CP1	LF protease CP1
CCOc1cc(C(=O)CCC(=O)OCC(=O)Nc2ccc(F)cc2)ccc1O	3	7	.	.	.	.	.	.	.
Cn1ccnc1C(O)c1cc(C(C)(C)C)c(O)c(C(C)(C)C)c1 (centres undefined)	4	-1	14	32*	6965	25	4	0	2
CCCN1CCCc2cc(CCNC(=O)CC(C)(C)C)ccc21	.	58*	.	.	.	.	.	.	.
COc1ccc2sc(N(Cc3cccnc3)C(=O)c3ccccc3Cl)nc2c1	.	3	.	.	.	.	.	.	.
CC(=O)C1C(c2ccc(F)cc2)c2c(noc2C)CC1(C)O (centres undefined)	4	-10	37*	-6	4546	-3	0	1	3
c1cncc(Nc2nc(-c3cccnc3)cs2)c1	4	-1	-10	-3	11365	0	.	.	.
CCN(CC)S(=O)(=O)c1ccc(C)c(C(=O)Oc2cccc(-c3cnc4ccccc4n3)c2)c1	2	2	35*	-1	2119	6	-2	-5	-7
COc1cccc(C(=O)NCCn2ncc3c(=O)n(Cc4ccc([N+](=O)[O-])cc4)cnc32)c1OC	.	1	.	.	.	.	.	.	.
O=C(c1cc([N+](=O)[O-])[nH]n1)N1CCSCC1	-5	-11	36*	6	3833	-3	1	-2	2
CCCN1CCc2c(sc3nc(SC)n(-c4ccccc4)c(=O)c23)C1	-9	10	27	11	5541	33*	6	2	5
CCOC(=O)c1sc(NC(=O)c2c(F)cccc2F)nc1C	.	-4	.	.	.	.	.	.	.
Cc1ccc(S(=O)(=O)N(CC(=O)NCc2ccncc2)Cc2ccccc2F)cc1	12	-6	35*	10	2926	-2	0	-3	-2
CCC(C)NC(=O)c1cc2cc3ccc(OC)cc3nc2s1 (centres undefined)	5	-2	-4	-4	3620	2	1	-2	0
CC(=O)Oc1cc(-c2cccc(C(F)(F)F)c2)c2oc(=O)sc2c1	.	15	.	.	.	.	.	.	.
COc1ccc(NC(=O)C(=O)NN=C(C)CC(=O)Nc2cc(C)ccn2)c(OC)c1	.	-9	.	.	.	.	.	.	.
Cc1cc(Cl)c(S(=O)(=O)NCc2cccnc2)cc1OCC(=O)NC1CCCCC1	2	-7	-2	-2	10975	-2	.	.	.
CC(C)Cc1cc(C(=O)Nc2ccccc2)c2ccccc2n1	-23	-6	43*	-6	3635	-1	-1	-4	0
COC(=O)Cn1c(=O)c2c(nc(Br)n2CC(=O)OC)n(C)c1=O	0	-13	2	-3	22104*	3	.	.	.
Cc1ccccc1NC(=O)c1cccnc1	4	-16	66*	10	3631	3	0	-1	1
Cc1nc2c(C)cccc2c2c1CCN2c1ccccc1F	8	-4	?	35*	3906	?	0	-5	0
CCOC(=O)CNC(=O)Cn1nc(C2CC2)c2cnn(-c3ccccc3)c2c1=O	.	-6	.	.	.	.	.	.	.
COC(=O)Cn1c(=NC(=O)CN2C(=O)CCC2=O)sc2cc(S(C)(=O)=O)ccc21	.	-11	.	.	.	.	.	.	.
COc1ccc2[nH]c3c(SCC(=O)Nc4ccccc4C(F)(F)F)ncnc3c2c1	.	-10	.	.	.	.	.	.	.
Nc1c(C(=O)N2CCOCC2)sc(=S)n1-c1ccccc1F	.	6	.	.	.	.	.	.	.
Cc1ccccc1C(=O)NNc1ccc([N+](=O)[O-])cc1	-6	-9	10	-8	19390*	?	.	.	.
SMILES	MazF activator	SSB-PriA inh	BoNT F protease	Anthrax LF inh2	Autofluor counter	BoNT-A LC inh2	BoNT-A LC CP1	BoNT-F LC CP1	LF protease CP1
CC(C)(C)c1csc(CN2CCN(C(=O)c3ccc(Br)o3)CC2)n1	.	3	.	.	.	.	.	.	.
Cc1nn(CC(=O)NCCc2cccs2)c(=O)c2cc3ccccc3n12	5	6	3	34*	5756	38*	-2	-2	-7
CCOc1cc(-c2ccc(N)c(OCC)c2)ccc1N	-32	70*	-34	-3	4224	0	.	.	.
Cc1cc(C)c(CSc2ncc(-c3ccc([N+](=O)[O-])cc3)[nH]2)c(C)c1	76*	10	2	0	2875	3	.	.	.
CC1Oc2ccccc2OC1C(=O)NCc1cnn2ccccc12 (centres undefined)	.	-2	.	.	.	.	.	.	.
Cc1cccc(N=NC(=CO)C(=O)c2cccs2)c1	.	40	.	.	.	.	.	.	.
CN(C)C(=O)c1cn(CCC#N)nc1-c1ccc2ccccc2c1	-1	-15	52*	12	3918	0	-1	-12	0
COc1ccc(S(=O)(=O)Nc2ccc3c(c2)CN(C(=O)C2CC2)CC3)cc1OC	.	-9	.	.	.	.	.	.	.
Cc1nn(C)c(C)c1C(=O)N1CCC[C@H](Oc2nccnc2N(C)C)C1	.	-16	.	.	.	.	.	.	.
COc1ccc(-c2cc3ccccc3n2CC(O)Cn2nc(C)cc2C)cc1 (centres undefined)	8	47*	-38	49*	3026	152*	0	-4	-2
CCn1ncc(C2=NOC(C(=O)Nc3cccnc3)C2)c1C (centres undefined)	9	-1	4	-8	22133*	3	.	.	.
O=C1CC2(CCN(C(=O)c3ccc(Cl)s3)C2)Oc2ccccc21 (centres undefined)	.	-1	.	.	.	.	.	.	.
S=c1nc(Cc2ccccc2)[nH]c2ccccc12	6	-4	51*	-8	15764	-12	-1	-5	-1
O=C(COc1ccc(Br)cc1)N/N=C\c1ccc(Br)o1	.	-8	.	.	.	.	.	.	.
O=C(Nc1c[nH]c(=O)[nH]c1=O)c1cc([N+](=O)[O-])cc([N+](=O)[O-])c1	-4	-7	135*	7	4035	-5	1	76*	1
COc1ccc(S(=O)(=O)NCC2CCCO2)cc1Cl (centres undefined)	10	-4	35*	-12	2925	-1	-1	-4	-2
CCn1c(SCc2nc(-c3ccccc3)no2)nnc1-c1cccs1	4	7	3	2	4159	0	.	.	.
CCS(=O)(=O)c1ccccc1C(=O)Nc1nccs1	.	-2	.	.	.	.	.	.	.
COc1ccc(C(=O)OC2CCN(c3ncc(C(F)(F)F)cc3Cl)CC2)cc1	-6	-20	5	2	5195	1	.	.	.
CS(=O)(=O)Cc1ccc(C(=O)Nc2nc(-c3ccccn3)cs2)cc1	.	17	.	.	.	.	.	.	.
O=C(Nc1nc(-c2ccccc2)c(-c2ccccc2)s1)c1ccc(S(=O)(=O)N2CCCCC2)cc1	-2	-3	-7	-6	11466	0	-1	-6	-5
CC(C)(C)OC(=O)C[C@H]1C/C=C/C[C@H](CC(=O)N[C@H](CO)Cc2ccccc2)C(=O)N2CCC[C@@H]2COC1=O	.	-3	.	.	.	.	.	.	.
COc1cccc(NC(=O)NCCCCc2ccccc2)c1	-14	-9	10	-3	?	0	.	.	.
O=C(NCc1ccccc1)c1noc2c1CCCC2	3	7	35*	5	5510	5	0	-6	2
Cc1nc(-c2ccccc2Cl)sc1CNC(=O)c1ccc2nsnc2c1	.	-5	.	.	.	.	.	.	.
